Data reported in PubChem BioAssay AID1220 (Sanford-Burnham Center for Chemical Genomics, 2008).
Screen size: about 190,000 compounds; about 1,300 (0.68%) were called active. The list comes from a sample in which actives are over-represented; it also holds similar structures and randomly drawn compounds. Unmarked numbers belong to inactive results. No stated cut-off is given here; in the data, active means inhibition above about 50%; inactive means the rest.

target: Mannose-6-phosphate isomerase (Homo sapiens) (UniProt P34949); test: MPI inhibition at elevated mannose 6-phosphate – biochemical, fluorescence intensity, high mannose 6-phosphate, primary screen (AID 1220); conditions: recombinant PMI enzyme, coupled fluorescence intensity; at 20 µM; hits give high values
Sequence (P34949 whole entry, looked up): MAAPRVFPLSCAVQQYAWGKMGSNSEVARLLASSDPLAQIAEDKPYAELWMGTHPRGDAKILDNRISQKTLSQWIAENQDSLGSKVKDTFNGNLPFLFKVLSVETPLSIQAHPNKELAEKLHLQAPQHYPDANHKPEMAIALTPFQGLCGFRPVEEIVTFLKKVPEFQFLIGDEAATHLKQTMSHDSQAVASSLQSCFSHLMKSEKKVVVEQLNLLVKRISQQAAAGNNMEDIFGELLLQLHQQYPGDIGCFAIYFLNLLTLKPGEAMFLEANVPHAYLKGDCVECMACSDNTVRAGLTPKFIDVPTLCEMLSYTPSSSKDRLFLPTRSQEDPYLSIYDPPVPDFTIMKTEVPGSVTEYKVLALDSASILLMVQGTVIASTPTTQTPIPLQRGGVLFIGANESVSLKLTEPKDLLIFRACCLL

| Structure (SMILES) | inhibition |
| --- | --- |
| COc1cc(C)c(Cl)cc1S(=O)(=O)NCCCN1CCOCC1 | 2% |
| COc1cc(N2CCCC2)ccc1[N+](=O)[O-] | 19.4% |
| COc1cc(/C=N/NC(=O)CC2(C)OCCCO2)ccc1OCc1ccccc1 | 2.4% |
| Cn1cccc1C(=O)C(=O)Nc1ccccc1 | -5.5% |
| O=C(NCCc1ccc(Cl)cc1)c1cnc2n(c1=O)CCS2 | 4.8% |
| N#CC1=C2SCN(c3ccccc3)CN2C(=O)CC1c1c(Cl)cccc1Cl (stereo not given) | 23.8% |
| COc1cc(C2C(C#N)=C(N)OC3=C2C(=O)CCC3)c([N+](=O)[O-])cc1OC (stereo not given) | 52% (active) |
| CCCCc1cc(=O)oc2cc(C)cc(O)c12 | 7.5% |
| O=C(NC(c1ccccc1)c1ccccc1)C1(c2cccs2)CCOCC1 | -1.3% |
| O=C(CCNS(=O)(=O)c1cccs1)NC1CCN(Cc2ccccc2)CC1 | 6.1% |
| CN(C)c1ccc(NC(=O)c2cn(-c3ccccc3)nc2-c2cccs2)cc1 | 13.7% |
| CCOc1ccccc1N1CSC2=C(C#N)C(c3c(OC)ccc4ccccc34)CC(=O)N2C1 (stereo not given) | 67.1% (active) |
| Oc1ccc(Cl)cc1C=Nc1ccc(Br)cc1 | 8.3% |
| Cc1ccc(N=Cc2sc(O)c3ccccc23)c(C)c1 | 2.2% |
| O=C(Oc1ccc(Cl)c2cccnc12)N1CCOCC1 | 8.2% |
| O=C(Nc1cccc2c1CCCC2)c1ccncc1 | -4% |
| COc1ccc(OC)c2c1CCC2=O | -2.6% |
| O=C1CNC(=O)/C1=C\c1ccc(O)cc1 | -3.7% |
| Cc1ccc(NC2=C(NCCO)C(=O)c3ccccc3C2=O)cc1 | 47.8% |
| CC(=O)Nc1ccc(S(=O)(=O)NNC(=O)COc2cccc3ccccc23)cc1 | 1.3% |
| CCOc1cc(-c2c(C#N)c(N)nc3c2CCCC3)ccc1O | 12.6% |
| Cc1ccc(NC2=C/C(=N/S(=O)(=O)c3cccs3)c3ccccc3C2=O)cc1C | 31.2% |
| CCOc1cccc(C2c3c(oc4cc(C)c(C)cc4c3=O)C(=O)N2CCCN(C)C)c1 (stereo not given) | -0.5% |
| COc1cc(/C=C2\CC/C(=C\c3cc(OC)c(OC)c(OC)c3)C2=O)cc(OC)c1OC | 11.2% |
| NC(=O)C1=C[C@H](c2ccc3c(c2)OCO3)C[C@H](OCc2ccc(CO)cc2)O1 | 59.9% (active) |
| COc1ccc(C(CC(=O)Nc2cc([N+](=O)[O-])ccc2OC)c2ccccc2)cc1 (stereo not given) | 54.1% (active) |
| CCN(CC)c1cccc(OCC(=O)N(C)CCC#N)c1 | 53.3% (active) |
| CCN1C(=O)c2cccc3c(S(=O)(=O)NCc4ccccn4)ccc1c23 | -3.8% |
| COc1ccc(CC(=O)N2CCN(c3ccccn3)CC2)cc1 | 8.3% |
| CCCCOC(=O)c1cc(=O)[nH]c2ccccc12 | 6.8% |
